Results taken from PubChem BioAssay (NCI).
The panel holds about 83,000 compounds, 20% with a hit somewhere; the sample as a whole holds those more often.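 Activity criterion: percent growth below 10, measured after cells in 96-well plates were exposed to a single compound concentration for 48 hours.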 Calls of active or inactive are those of the source.

Columns and labels:
Experiment in all cases: NCI-60 one-dose screen, 48 h (100 = growth as untreated, 0 = no growth, -100 = all killed)
Details in all cases: 10 µM unless noted
[1] = test system: DU-145 prostate
[2] = test system: K-562 leukemia
[3] = test system: MALME-3M melanoma
[4] = test system: MDA-MB-231 breast
[5] = test system: RXF 393 renal
[6] = test system: SF-268 CNS
[7] = test system: SF-295 CNS
[8] = test system: SF-539 CNS
[9] = test system: UACC-257 melanoma
[10] = test system: M14 melanoma
[11] = test system: HCT-15 colon
[12] = test system: HT29 colon
[13] = test system: SNB-75 CNS
[14] = test system: SNB-19 CNS
[15] = test system: U251 CNS
[16] = test system: PC-3 prostate
[17] = test system: SK-MEL-5 melanoma
[18] = test system: UACC-62 melanoma
[19] = test system: LOX IMVI melanoma
[20] = test system: SK-MEL-28 melanoma

Measured: growth

N=C(N)c1ccc(-c2ccc(-c3ccc(Cl)cc3Cl)o2)nc1
inactive: [1] 24.1% | [3] 90% | [5] 64.4% | [6] 80.1% | [8] 42.6% | [9] 91.4% | [10] 70.2% | [14] 48.6% | [16] 56.2% | [17] 87% | [18] 101% | [20] 80.9%
active: [2] 1.13% | [4] -38% | [7] -62.8% | [11] 2.86% | [12] -23.8% | [13] -20% | [15] -37.3% | [19] -82.6%

CCn1nc(C#Cc2c(C)ccc3c(Nc4ccc(Cl)cc4)nccc23)c2c(N)ncnc21
inactive: [1] 34.9% | [2] 12.8% | [6] 17.5% | [11] 23.3% | [15] 26% | [16] 18.9% | [19] 11.3%
active: [3] -40.6% | [4] 8.63% | [5] -4.58% | [7] 4.88% | [8] -31.6% | [9] -9.69% | [10] 5.1% | [12] 2.98% | [13] -8.46% | [14] 9% | [17] -43.9% | [18] -4.21%

N#Cc1cccc(-c2nc3ccccn3c2NCCN2CCOCC2)c1
inactive: [1] 106% | [2] 97.3% | [3] 108% | [4] 94.6% | [5] 96.3% | [6] 90.3% | [7] 101% | [8] 92.2% | [9] 98.8% | [10] 89.9% | [11] 105% | [12] 92.8% | [13] 71.1% | [14] 100% | [15] 98.2% | [16] 89.5% | [17] 104% | [18] 95.5% | [19] 92.5%

Cc1cc(-c2noc(C(F)(F)F)n2)ccc1N1CCN(c2cc(C(=O)N(C)C)no2)CC1
inactive: [1] 85.2% | [2] 33.1% | [3] 78.5% | [4] 69.6% | [5] 105% | [6] 82.2% | [7] 49.8% | [8] 86.1% | [9] 54% | [10] 81.5% | [11] 70.3% | [12] 78.3% | [13] 73% | [14] 64.1% | [15] 71.9% | [16] 56.8% | [18] 62.1% | [19] 62.4%
active: [17] 2.91%

CSc1nc2sc3cc(Cl)ccc3n2c(=N)c1C#N
inactive: [1] 96.1% | [2] 110% | [3] 40.1% | [4] 72.8% | [6] 47.3% | [7] 26.1% | [8] 70.2% | [9] 45.7% | [10] 82.4% | [11] 94.7% | [12] 33% | [13] 26% | [14] 81.8% | [15] 89.4% | [16] 66.4% | [17] 45.2% | [18] 59.4% | [19] 86.8% | [20] 41.9%
active: [5] -0.36%

C=C1C(=O)O[C@H]2[C@H]1CC/C(Cn1cc(CNCCc3c[nH]c4ccccc34)nn1)=C\CC[C@@]1(C)O[C@@H]21
inactive: [1] 104% | [2] 32% | [3] 76% | [4] 92.4% | [5] 85.4% | [6] 95.8% | [7] 102% | [8] 81.1% | [9] 77.4% | [10] 84.3% | [11] 102% | [12] 61.2% | [13] 79.8% | [14] 98.3% | [15] 92.8% | [16] 94.1% | [17] 96.5% | [18] 84.7% | [19] 94% | [20] 89%

NS(=O)(=O)Oc1ccc(-c2sc3cc(O)ccc3c2C(=O)c2ccc(OCCN3CCCCC3)cc2)cc1
active: [9] -44.2% | [10] -17% | [12] 0.722% | [18] -47.2%
inactive: [1] 51.2% | [2] 14.1% | [3] 63.7% | [4] 72% | [5] 66.8% | [6] 68.4% | [7] 48.1% | [8] 62.8% | [11] 36.2% | [13] 39.6% | [14] 78.2% | [15] 21.9% | [16] 69.9% | [17] 46.2% | [19] 34.4% | [20] 23.6%

CCCCN1CCN(c2ccc3nc(-c4ccc5nc(-c6ccc(OCC)c(OCC)c6)[nH]c5c4)[nH]c3c2)CC1
active: [1] -86.2% | [2] -37.1% | [3] 9.35% | [4] -81.2% | [5] -96.3% | [7] -67.8% | [8] -93.7% | [10] -28% | [11] -30.4% | [12] -20.8% | [14] -28.8% | [15] -61.4% | [16] -49.1% | [17] 8.19% | [19] -81.9%
inactive: [6] 51.6% | [9] 29% | [13] 24.1% | [18] 17.7%

CN(C)c1ccc(/C=C2\C=C(c3ccccc3)N(CCc3ccccc3)C2=O)cc1
inactive: [1] 60.4% | [2] 90.6% | [3] 57.7% | [4] 84.6% | [5] 81.4% | [6] 43.8% | [7] 53.9% | [8] 61.6% | [9] 76.8% | [10] 51.7% | [11] 83.2% | [12] 77.8% | [14] 46.6% | [15] 33.2% | [16] 52.3% | [17] 82.7% | [18] 67.3% | [19] 48.9% | [20] 89.8%
active: [13] -29.1%

COc1ccc(C2CC(c3ccccc3)=NN2c2nc(C)c(C(C)=O)s2)cc1 (stereo unspecified)
inactive: [1] 102% | [2] 95% | [3] 95.2% | [4] 96.6% | [5] 94.1% | [6] 91.3% | [7] 99% | [8] 94.3% | [9] 102% | [10] 97.3% | [11] 98.7% | [12] 102% | [13] 90.2% | [14] 99.3% | [15] 100% | [16] 97% | [17] 103% | [18] 91.5% | [19] 94.6% | [20] 112%

CCN(CC)S(=O)(=O)c1ccc(O)c(NC(=O)c2[nH]c(C)c(C(C)=O)c2CCc2ccc(Cl)cc2)c1
active: [17] -25%
inactive: [1] 68.4% | [2] 29.8% | [3] 53% | [4] 50.6% | [5] 91.2% | [6] 55.4% | [7] 59.3% | [8] 64.5% | [9] 38.3% | [10] 56.8% | [11] 42.9% | [12] 101% | [13] 52.1% | [14] 47.1% | [15] 31.1% | [16] 32.8% | [18] 20.2% | [19] 39.5% | [20] 70.9%

CCN1CCN(c2ccc(Nc3cc(-c4cccnc4Nc4c(Cl)c(OC)cc(OC)c4Cl)ncn3)cc2)CC1
inactive: [1] 62.9% | [2] 44.5% | [3] 76.2% | [4] 85.8% | [5] 34.3% | [6] 65.1% | [7] 79.5% | [8] 47.1% | [9] 91.6% | [10] 72.9% | [11] 63.3% | [12] 31.9% | [13] 42.8% | [14] 81% | [15] 71.6% | [16] 55.3% | [17] 74% | [18] 85.9% | [19] 44.7% | [20] 100%

O=C(/C=C/C12c3ccccc3C(c3ccccc31)C1C(=O)N(c3ccc(Cl)cc3)C(=O)C12)c1ccccn1 (stereo unspecified)
active: [1] -86.5% | [2] 4.62% | [3] -52% | [4] -16% | [5] -88.6% | [6] 8.62% | [7] -9.27% | [8] -52.7% | [9] 2.58% | [10] -1.41% | [11] -35% | [12] 1.52% | [13] -18.7% | [14] -71.9% | [15] -48.3% | [16] -19.8% | [17] -83.5% | [18] -44.6% | [19] -89.4% | [20] -12.4%

c1ccc2c(c1)ncn2-c1nc2ccccc2n2c1nc1ccccc12
inactive: [1] 89% | [2] 82.9% | [3] 128% | [4] 80.7% | [5] 88.8% | [6] 94.3% | [7] 90.2% | [8] 79.8% | [9] 104% | [10] 91.1% | [11] 43.1% | [12] 40.9% | [13] 81.3% | [14] 86.8% | [15] 87.6% | [16] 72.4% | [17] 55.8% | [18] 77.3% | [19] 79.1% | [20] 107%

CC1(C)C(=O)/C(=C\c2cccnc2)C[C@]2(C)[C@H]3CC=C4[C@@H]5C[C@@](C)(C(=O)O)CC[C@]5(C)CC[C@@]4(C)[C@]3(C)CC[C@@H]12
inactive: [1] 104% | [2] 80.7% | [3] 126% | [4] 101% | [5] 92.2% | [6] 98.9% | [7] 93.9% | [8] 101% | [9] 87.7% | [10] 100% | [11] 87.5% | [12] 91.5% | [13] 82% | [14] 96.8% | [15] 89% | [16] 75.3% | [17] 109% | [18] 97.7% | [19] 99.5% | [20] 109%
